An excerpt weighted towards active compounds, which were near 2.9% of everything screened.
DRD3 agonist: D3 dopamine receptor (human) agonism; P35462; D3R DiscoveRx beta-arrestin cells, luminescence, 90 min; max activation, %; 410,000 tested, 0.58% active; in the data active means max activation above about 30%
Target sequence (P35462 whole entry, looked up): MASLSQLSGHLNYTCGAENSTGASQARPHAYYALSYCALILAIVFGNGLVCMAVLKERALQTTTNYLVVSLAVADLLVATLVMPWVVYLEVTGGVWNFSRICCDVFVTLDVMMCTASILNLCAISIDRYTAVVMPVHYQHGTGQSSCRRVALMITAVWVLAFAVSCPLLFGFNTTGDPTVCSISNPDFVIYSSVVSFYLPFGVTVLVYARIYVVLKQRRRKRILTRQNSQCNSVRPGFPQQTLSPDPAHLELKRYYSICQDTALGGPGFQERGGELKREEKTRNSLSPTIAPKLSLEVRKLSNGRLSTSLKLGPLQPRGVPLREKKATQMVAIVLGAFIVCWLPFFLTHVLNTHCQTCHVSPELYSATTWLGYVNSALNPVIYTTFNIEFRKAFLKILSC
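Agonist mode: compounds and dopamine controls were applied to plated cells for 90 min at 37 degrees C after an overnight attachment at 1500 cells/well. Luminescent read-out followed 30 - 60 minutes at room temperature with DiscoveRx detection reagent.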
Integrin act MD: integrin-mediated muscular dystrophy alleviation activation. alpha7betagal myoblasts, beta-gal FDG fluorescence, 48 h. Potency, µM (top dose mostly 38.3 µM), usual class: activators. 350,000 tested, 0.064% active. AID 624291; active means well fitted activation curve with a large enough effect; inconclusive means small, poorly fitted or top-dose-only effect; inactive means no such curve, though single readings can be large or run the other way; further: nearly all actives have a fitted effect of over 60% in size
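Alpha7betagal+/- myoblasts (passage 13) were plated 16-24 hr, then exposed to compounds (1:260 dilution of DMSO stock) for 48 hours at 37C. After MPER lysis, β-galactosidase reporter activity was read as FDG fluorescence (ex 480/em 540) after 30 minutes.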
D3 antag: antagonists of human D3 dopamine receptor; D3R cells, DiscoveRx beta-arrestin luminescence, antagonist mode; active compounds read low; max response, negative = inhibition, %; 360,000 tested, 2.5% active; in the data active means max response below about -50%; inconclusive means no clear call, values can overlap the other calls
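Cells expressing the human receptor were seeded at 1500 cells/well, incubated overnight at 37 degrees C in 5% CO2, then exposed to library compounds with dopamine controls for 90 minutes at 37 degrees C before luminescent detection.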
Of the large screens only hits and unclear results are named; the others gave an inactive call; ! = not confirmed by another sample.

COc1ccc(CCNC(=O)C2CCCN(c3nc(C)cc(C)n3)C2)cc1 (stereo not given)	none
CC1CN(CCOc2ccc(F)cc2)CC(C)O1 (stereo not given)	none
O=C(NCc1cccnc1)/C(=C\c1ccc(-c2ccc(Br)cc2)o1)S(=O)(=O)c1ccccc1	D3 antag -89
Cc1cc(C)c(S(=O)(=O)N2CCCOC2CNC(=O)C(=O)NCc2ccncc2)c(C)c1 (stereo not given)	none
CCN(CC)CCN(C(=O)c1ccc2c(c1)CCCC2)c1nc2ccc(C)cc2s1	D3 antag -51.0
O=C(Cn1ncc(Cl)c(Cl)c1=O)NC(=O)NC1CCCCC1	D3 antag -68
COc1ccc(NC(=S)N(CCCN2CCCCCC2)Cc2cccs2)cc1	none
COc1ccccc1N1CCN(CCS(=O)(=O)c2cc(Cl)ccc2Cl)CC1	D3 antag -93
O=C(CCn1cnc2ncccc2c1=O)N1CCN(c2cccc(Cl)c2)CC1	none
COc1cc(C(CCN2CCCC2)c2c(OC)cc(OC)c3ccc(=O)oc23)cc(OC)c1OC (stereo not given)	D3 antag inconclusive
Cc1cc(Br)ccc1OCCNCc1ccccc1	D3 antag -70
COc1ccccc1CNC(=O)C1CCC(=O)N(CCCN2CCCC2=O)C1 (stereo not given)	none
O=C(NCc1cccnc1)/C(=C/c1ccc([N+](=O)[O-])cc1)NC(=O)c1ccccc1	DRD3 agonist 31
CCCC(C)Sc1nc2c([nH]1)c(=S)n(C)c(=O)n2C (stereo not given)	none
CCOC(=O)N1CCC(NC(=O)CCC(=O)N2CC(C)Oc3ccccc32)CC1 (stereo not given)	none
O=C(NC1CCCCC1)N1CCC(c2nc3ccccc3[nH]2)CC1	none
C=CCNC(=O)COCc1cc(-c2ccc3c(c2)OCO3)on1	none
CC(C)C[C@@]12C(=O)N(c3cccc(F)c3)C(=O)N1[C@H](c1ccc(Cl)cc1)[C@@H]1C(=O)N(C3CCCCC3)C(=O)[C@@H]12	none
O=C(NCCN1CCOCC1)c1cc(-c2ccccc2)nc2ccccc12	D3 antag inconclusive
Cc1[nH]c2ccccc2c1C(=O)C(C)OC(=O)c1ccc([N+](=O)[O-])o1 (stereo not given)	D3 antag inconclusive
COc1cc2c(cc1OC)C(=Cc1ccc(N(C)C)cc1)C=C2	DRD3 agonist 33
CC(C)(C)OC(=O)N1CCC(NC(=O)c2nc[nH]c2C(=O)NCC(=O)OCc2ccccc2)CC1	DRD3 agonist 69
COc1ccc(N2Cc3cccc(C(=O)Nc4ccc(F)cc4)c3C2=O)cc1	none (no result: Integrin act MD, D3 antag)
Cc1ccc(CN2CCSc3ccc(C(=O)N4CCN(c5ccc(Cl)cc5)CC4)cc32)cc1	none (no result: Integrin act MD, D3 antag)
Cc1cccc(-c2cc(C(=O)O)c3c(-c4ccc(F)cc4)[nH]nc3n2)c1	none (no result: Integrin act MD, D3 antag)
O=C(Cn1[nH]c(=O)c2ccccc2c1=O)NCCN1C(=O)S/C(=C\c2ccccc2)C1=O	none
CCN(CC(=O)Nc1ccc(NC(C)=O)cc1)C(=O)/C=C/c1cn(-c2ccccc2)nc1-c1ccc(C)cc1	none
COc1ccc(NC(=O)NCCc2c(C)nn(C)c2C)c(OC)c1	none (no result: Integrin act MD, D3 antag)
O=[N+]([O-])c1ccc(O)c(N=Cc2sc3ccccc3c2O)c1	D3 antag -83
COc1ccccc1NC(=O)CSC(N)=O	D3 antag -107
Cc1ccc(F)c(N=Cc2c(O)c3ccccc3oc2=O)c1	none
CCCCNc1c(-c2ccc(OC)c(SC(C)CC)c2)nc2ccc(Cl)cn12 (stereo not given)	none
COc1ccc(/C=C/c2nc(C#N)c(N3CCCCCC3)o2)cc1OC	none (no result: Integrin act MD, D3 antag)
CC1(C)CN=C(N(C(=O)Nc2ccccc2)c2ccccc2F)S1	DRD3 agonist 31
O=C(Nc1ccc(Oc2ccc3ccccc3c2)cc1)c1ccco1	none
COC(=O)C1CCN(CCCOc2ccc(CN3CCN(c4ccc([N+](=O)[O-])cc4)CC3)cc2)CC1	DRD3 agonist 32, D3 antag inconclusive
COc1ccc(-c2nnn(CC(=O)N3CCN(c4ccc(F)cc4)CC3)n2)cc1	none
COc1ccc(C)cc1NC(=O)C1CCN(S(=O)(=O)c2c(C)noc2/C=C/c2ccco2)CC1	none (no result: Integrin act MD, D3 antag)
COc1ccc2oc(C(=O)N3CCN(C/C=C/c4ccccc4)CC3)c(C)c2c1	DRD3 agonist 30
Cc1ccc(C)c(NS(=O)(=O)c2cc(C(=O)Nc3cccc(N(C)S(C)(=O)=O)c3)ccc2C)c1	none
CC1CC(C)(C)NC(=S)N1CCC(=O)NCCc1ccc(Cl)cc1 (stereo not given)	none
Cc1ccc2cc(CN(CC3CCCO3)C(=O)NC3CCCCC3)c(=O)[nH]c2c1C (stereo not given)	Integrin act MD inconclusive
O=C(COC(=O)c1cc(Cl)ccc1Cl)NCCN1C(=O)CSC1=O	none
CN(C)CCOc1cccc(Cl)c1	D3 antag inconclusive
Cc1[nH]n(-c2ccc([N+](=O)[O-])cc2)c(=O)c1C=NCCc1c[nH]c2ccccc12	DRD3 agonist 37
COC(CNC(=O)c1ccc2c(=O)n(Cc3ccc(Cl)cc3)c(=S)[nH]c2c1)OC	none
COc1ccc(Cl)cc1NC(=O)NCC1CCN(Cc2cc(C)ccc2C)CC1	D3 antag -85
Cc1cc(Cl)c2oc(C(=O)N3CCN(c4cccc(C)n4)CC3)c(C)c2c1	none
Cc1oc(-c2ccc(Cl)cc2)nc1CN1CCCC(C(=O)NCc2ccco2)C1 (stereo not given)	D3 antag -73
CN1CCN(CCCNC(=O)c2ccc(CSCc3cccc(Cl)c3)o2)CC1	none
O=C(CCc1nnc(C2CCCCC2)o1)NCc1cccc(-n2cccn2)c1	none
CCS(=O)(=O)Nc1cc(OC)c(OC)cc1Cc1nccc2cc(OC)c(OC)cc12	none
C=CC#CC1(O)CC(C)N(C)CC1C (stereo not given)	Integrin act MD inconclusive, D3 antag -66
COc1ccc(NC(=O)c2c(C)oc3ccc(O)c(CN4CCCC(C)C4)c23)cc1Cl (stereo not given)	none (no result: Integrin act MD, D3 antag)
Cc1ccc(OCCN2CCN(C(=O)CCC(=O)Nc3nnc(C)s3)CC2)cc1	DRD3 agonist 37.3
Cc1ccc2cc(C#N)c(N3CCN(C)CC3)nc2c1	D3 antag -82
COc1ccccc1C(=O)NC(=S)Nc1ccc(NC(=O)c2cccs2)cc1	none
COc1ccccc1N1CCN(S(=O)(=O)c2ccc3c(c2)n(C)c(=O)n3C)CC1	none
O=c1[nH]c2ccc([N+](=O)[O-])cc2nc1/C=C(\O)c1ccccc1	none
CCC(=O)Oc1ccc(C(=O)Nc2cccc(C(=O)NCC(C)C)c2)cc1	none
COc1ccc(/C=C(/C(=O)c2cccs2)N2C=CC=CC2=C(C#N)C#N)cc1	D3 antag -81
COc1ccccc1CC(=O)NC(=O)c1ccccc1O	none
O=c1nc(/C=C/c2cccn2-c2ccc([N+](=O)[O-])cc2)cc(C(F)(F)F)[nH]1	none
COc1ccc(C)cc1NC(=O)C1CCN(S(=O)(=O)c2c(C)noc2C)CC1	DRD3 agonist 39.8
CC(C)c1ccc(/C=N/N2CCCCC2)cc1	none
O=C(Nc1ccc(OC(F)F)cc1)c1ccccn1	none
CC(O)CNCCCOc1ccc(Cl)cc1C(C)(C)C (stereo not given)	D3 antag -53
COc1cccc(C(c2nnnn2Cc2ccco2)N2CCN(Cc3ccccc3)CC2)c1OC (stereo not given)	none
O=C1/C(=C\c2ccccc2)CCc2c1[nH]c1ccccc21	none
CCOC(=O)c1cc(-c2ccc(C)cc2)nn1Cc1ccccc1	none (no result: Integrin act MD, D3 antag)
CC1(Oc2cccc(Cl)c2)CCN(Cc2ccc(OC(F)(F)F)cc2)C1 (stereo not given)	none (no result: Integrin act MD)
Cc1n[nH]c(=S)n(NC(=O)/C=C/C(=O)Nn2c(=S)[nH]nc(C)c2=O)c1=O	none
Nc1nc2ncccn2c1-c1ccc(F)cc1	none (no result: Integrin act MD)
COC(=O)CN1C(C(=O)c2ccccc2)=C(OC(=O)c2ccc(F)cc2)c2ccccc2S1(=O)=O	none (no result: Integrin act MD, D3 antag)
OCCC1CN(Cc2ccc(F)cc2)CCN1CCCc1ccccc1 (stereo not given)	D3 antag -57.7

Screening data deposited in PubChem by National Center for Advancing Translational Sciences (NCATS).
